Laboratory results as given in article PMC7862700, “An all-to-all approach to the identification of sequence-specific readers for epigenetic DNA modifications on cytosine”.

Experiments:
Assay in all cases: DAPPL (digital affinity profiling via proximity ligation, sequencing); 10 mM Tris-HCl pH 7.5, 50 mM NaCl, 1 mM DTT, 4% glycerol, room temperature, 30 min; GST-TFs on glutathione beads, 16-mer random dsDNA library, 0.1% formaldehyde crosslink after washing; high values mean tight binding
[1] = biological target: T1, FEV (Homo sapiens, UniProt Q99581 1-238); conditions: protein: recombinant; tags: N-terminal GST; dsDNA, one strand shown
T1 sequence: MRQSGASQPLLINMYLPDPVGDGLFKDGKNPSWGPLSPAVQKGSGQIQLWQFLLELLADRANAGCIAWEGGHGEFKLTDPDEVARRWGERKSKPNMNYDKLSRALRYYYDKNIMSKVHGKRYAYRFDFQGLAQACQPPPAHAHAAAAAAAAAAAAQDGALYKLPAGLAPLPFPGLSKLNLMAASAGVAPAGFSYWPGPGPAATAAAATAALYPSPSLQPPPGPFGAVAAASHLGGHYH
Summary of the method: (§1)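 Yeast served to express human transcription factors as GST fusions, which were then captured on glutathione beads and labelled with DNA barcodes. Pooled with a tag-only sample, they were incubated with 200 nmole of a 16-mer random double-stranded DNA library for 30 min at room temperature in Tris/NaCl/DTT/glycerol buffer, washed, crosslinked with 0.1% formaldehyde, ligated by proximity, amplified by PCR and sequenced. Dividing each hexamer's read frequency for a factor by its frequency for the tag-only sample gives the binding signal.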

[2] = biological target: ETV5 (Homo sapiens, UniProt P41161 1-510); conditions: protein: recombinant; tags: N-terminal GST; dsDNA, one strand shown
ETV5, sequence (P41161 whole entry): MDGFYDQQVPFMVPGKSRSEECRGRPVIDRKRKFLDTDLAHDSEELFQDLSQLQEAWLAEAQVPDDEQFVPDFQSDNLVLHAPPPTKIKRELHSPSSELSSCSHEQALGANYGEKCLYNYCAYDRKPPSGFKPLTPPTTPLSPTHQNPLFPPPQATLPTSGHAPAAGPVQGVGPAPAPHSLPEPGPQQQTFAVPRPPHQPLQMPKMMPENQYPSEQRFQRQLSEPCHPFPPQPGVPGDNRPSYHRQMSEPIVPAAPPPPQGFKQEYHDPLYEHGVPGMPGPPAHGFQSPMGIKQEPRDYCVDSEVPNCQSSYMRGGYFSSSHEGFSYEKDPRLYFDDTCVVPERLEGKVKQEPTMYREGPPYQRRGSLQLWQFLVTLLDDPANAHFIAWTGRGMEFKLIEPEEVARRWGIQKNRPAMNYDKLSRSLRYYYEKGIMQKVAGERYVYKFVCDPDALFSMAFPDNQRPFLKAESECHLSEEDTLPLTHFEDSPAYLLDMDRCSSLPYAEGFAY
Summary of the method: as §1

[3] = biological target: HSF1 (Homo sapiens, UniProt Q00613 1-529); conditions: protein: recombinant; tags: N-terminal GST; chain copies: 3; dsDNA, one strand shown
HSF1, sequence (Q00613 whole entry): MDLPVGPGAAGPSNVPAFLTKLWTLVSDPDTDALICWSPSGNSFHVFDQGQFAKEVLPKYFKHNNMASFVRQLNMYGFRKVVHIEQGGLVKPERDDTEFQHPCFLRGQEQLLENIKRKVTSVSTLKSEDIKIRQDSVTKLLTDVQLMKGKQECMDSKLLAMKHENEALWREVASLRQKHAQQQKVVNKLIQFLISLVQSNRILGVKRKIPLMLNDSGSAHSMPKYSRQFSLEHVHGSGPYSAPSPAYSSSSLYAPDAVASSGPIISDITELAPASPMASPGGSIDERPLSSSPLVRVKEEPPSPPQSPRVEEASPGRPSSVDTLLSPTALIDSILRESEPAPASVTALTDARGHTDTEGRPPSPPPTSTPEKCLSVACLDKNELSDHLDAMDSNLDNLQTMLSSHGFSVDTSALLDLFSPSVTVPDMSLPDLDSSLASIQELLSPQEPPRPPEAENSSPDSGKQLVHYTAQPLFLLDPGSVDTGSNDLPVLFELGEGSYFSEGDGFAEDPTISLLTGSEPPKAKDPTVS
Summary of the method: as §1

[4] = biological target: T2, SPIC (Homo sapiens, UniProt Q8N5J4 1-248); conditions: protein: recombinant; tags: N-terminal GST; dsDNA, one strand shown
T2 sequence: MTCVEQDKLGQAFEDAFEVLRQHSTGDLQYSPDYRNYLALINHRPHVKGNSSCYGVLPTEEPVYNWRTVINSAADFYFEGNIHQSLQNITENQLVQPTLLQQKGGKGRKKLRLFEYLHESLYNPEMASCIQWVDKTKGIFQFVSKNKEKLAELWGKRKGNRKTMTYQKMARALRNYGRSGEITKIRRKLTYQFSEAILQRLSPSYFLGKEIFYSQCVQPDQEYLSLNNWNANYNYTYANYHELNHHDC
Summary of the method: as §1

[5] = biological target: ELF4 (Homo sapiens, UniProt Q99607 1-663); conditions: protein: recombinant; tags: N-terminal GST; dsDNA, one strand shown
ELF4, sequence (Q99607 whole entry): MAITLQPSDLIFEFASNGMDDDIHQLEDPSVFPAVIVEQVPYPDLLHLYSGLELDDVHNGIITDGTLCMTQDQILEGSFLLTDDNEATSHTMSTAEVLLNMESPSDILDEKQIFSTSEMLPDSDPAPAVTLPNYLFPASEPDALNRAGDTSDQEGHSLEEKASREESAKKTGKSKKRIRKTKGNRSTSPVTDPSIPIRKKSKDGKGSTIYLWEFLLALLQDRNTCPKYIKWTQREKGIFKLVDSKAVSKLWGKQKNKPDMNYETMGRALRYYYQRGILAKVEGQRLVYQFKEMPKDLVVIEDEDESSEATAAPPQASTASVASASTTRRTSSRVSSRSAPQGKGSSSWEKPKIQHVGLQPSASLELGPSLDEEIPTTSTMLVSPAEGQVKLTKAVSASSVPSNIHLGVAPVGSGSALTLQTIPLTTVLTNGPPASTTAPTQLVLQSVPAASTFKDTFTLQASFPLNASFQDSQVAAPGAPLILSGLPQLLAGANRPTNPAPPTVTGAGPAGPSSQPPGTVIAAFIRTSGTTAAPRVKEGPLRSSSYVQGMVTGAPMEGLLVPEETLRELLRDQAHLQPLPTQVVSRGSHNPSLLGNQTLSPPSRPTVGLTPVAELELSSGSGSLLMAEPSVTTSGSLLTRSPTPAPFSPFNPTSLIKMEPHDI
Summary of the method: as §1

[6] = biological target: T3, ELK4 (Homo sapiens, UniProt P28324-2 1-405); conditions: protein: recombinant; tags: N-terminal GST; dsDNA, one strand shown
T3 sequence: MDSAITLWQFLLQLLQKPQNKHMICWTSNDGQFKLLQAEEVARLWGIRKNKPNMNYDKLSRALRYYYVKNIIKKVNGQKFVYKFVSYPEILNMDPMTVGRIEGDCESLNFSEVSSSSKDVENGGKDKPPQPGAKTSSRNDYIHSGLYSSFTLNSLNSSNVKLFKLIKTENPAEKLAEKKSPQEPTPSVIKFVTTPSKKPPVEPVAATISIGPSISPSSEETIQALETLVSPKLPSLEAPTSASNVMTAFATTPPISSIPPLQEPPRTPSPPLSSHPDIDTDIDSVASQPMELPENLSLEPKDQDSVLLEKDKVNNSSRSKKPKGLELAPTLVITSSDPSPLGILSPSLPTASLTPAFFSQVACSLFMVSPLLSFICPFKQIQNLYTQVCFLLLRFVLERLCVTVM
Summary of the method: as §1

[7] = biological target: T4, ETV2 (Homo sapiens, UniProt O00321 1-342); conditions: protein: recombinant; tags: N-terminal GST; dsDNA, one strand shown
T4 sequence: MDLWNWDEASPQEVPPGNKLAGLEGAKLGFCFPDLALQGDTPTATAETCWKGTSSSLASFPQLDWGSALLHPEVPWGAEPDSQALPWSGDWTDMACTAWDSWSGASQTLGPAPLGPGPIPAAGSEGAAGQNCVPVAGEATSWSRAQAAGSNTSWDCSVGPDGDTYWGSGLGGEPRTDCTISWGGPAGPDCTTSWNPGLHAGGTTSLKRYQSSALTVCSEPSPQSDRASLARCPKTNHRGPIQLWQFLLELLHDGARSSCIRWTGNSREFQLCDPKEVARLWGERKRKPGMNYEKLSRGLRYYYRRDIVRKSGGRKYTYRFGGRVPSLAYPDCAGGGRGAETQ
Summary of the method: as §1

[8] = biological target: T5, ELF3 (Homo sapiens, UniProt P78545 1-371); conditions: protein: recombinant; tags: N-terminal GST; dsDNA, one strand shown
T5 sequence: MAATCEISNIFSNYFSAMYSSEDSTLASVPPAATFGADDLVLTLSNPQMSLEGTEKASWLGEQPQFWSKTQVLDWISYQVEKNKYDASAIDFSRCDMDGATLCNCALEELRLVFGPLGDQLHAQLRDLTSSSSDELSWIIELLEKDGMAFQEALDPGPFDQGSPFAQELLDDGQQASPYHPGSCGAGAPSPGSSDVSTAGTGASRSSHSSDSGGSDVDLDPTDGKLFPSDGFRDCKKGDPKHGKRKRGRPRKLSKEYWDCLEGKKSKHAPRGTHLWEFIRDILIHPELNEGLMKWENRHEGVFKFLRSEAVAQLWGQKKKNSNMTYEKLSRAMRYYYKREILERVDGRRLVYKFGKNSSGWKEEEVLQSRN
Summary of the method: as §1

[9] = biological target: CRX (Homo sapiens, UniProt O43186 1-299); conditions: protein: recombinant; tags: N-terminal GST; dsDNA, one strand shown
CRX, sequence (O43186 whole entry): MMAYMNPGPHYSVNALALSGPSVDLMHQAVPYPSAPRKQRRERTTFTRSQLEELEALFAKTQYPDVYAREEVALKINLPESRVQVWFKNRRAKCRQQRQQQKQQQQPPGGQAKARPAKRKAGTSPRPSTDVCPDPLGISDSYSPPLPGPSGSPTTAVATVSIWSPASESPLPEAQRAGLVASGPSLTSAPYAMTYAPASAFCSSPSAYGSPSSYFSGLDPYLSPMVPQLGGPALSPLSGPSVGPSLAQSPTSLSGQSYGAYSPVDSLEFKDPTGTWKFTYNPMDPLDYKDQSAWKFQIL
Summary of the method: as §1

[10] = biological target: ETV1 (Homo sapiens, UniProt P50549 1-477); conditions: protein: recombinant; tags: N-terminal GST; dsDNA, one strand shown
ETV1, sequence (P50549 whole entry): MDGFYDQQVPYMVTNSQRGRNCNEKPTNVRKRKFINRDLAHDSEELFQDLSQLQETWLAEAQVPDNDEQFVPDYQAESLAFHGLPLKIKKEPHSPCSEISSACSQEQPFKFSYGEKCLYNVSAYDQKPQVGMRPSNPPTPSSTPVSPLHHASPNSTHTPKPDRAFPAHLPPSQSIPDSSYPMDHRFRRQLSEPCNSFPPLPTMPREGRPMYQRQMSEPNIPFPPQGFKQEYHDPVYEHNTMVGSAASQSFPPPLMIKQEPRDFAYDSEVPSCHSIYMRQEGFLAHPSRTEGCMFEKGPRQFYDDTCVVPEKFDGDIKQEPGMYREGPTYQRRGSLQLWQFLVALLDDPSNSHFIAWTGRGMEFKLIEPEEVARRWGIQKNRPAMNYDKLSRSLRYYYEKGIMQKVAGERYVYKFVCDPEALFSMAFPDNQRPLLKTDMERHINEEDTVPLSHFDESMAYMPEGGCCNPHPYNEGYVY
Summary of the method: as §1

[11] = biological target: T6, ERF (Homo sapiens, UniProt P50548 1-548); conditions: protein: recombinant; tags: N-terminal GST; dsDNA, one strand shown
T6 sequence: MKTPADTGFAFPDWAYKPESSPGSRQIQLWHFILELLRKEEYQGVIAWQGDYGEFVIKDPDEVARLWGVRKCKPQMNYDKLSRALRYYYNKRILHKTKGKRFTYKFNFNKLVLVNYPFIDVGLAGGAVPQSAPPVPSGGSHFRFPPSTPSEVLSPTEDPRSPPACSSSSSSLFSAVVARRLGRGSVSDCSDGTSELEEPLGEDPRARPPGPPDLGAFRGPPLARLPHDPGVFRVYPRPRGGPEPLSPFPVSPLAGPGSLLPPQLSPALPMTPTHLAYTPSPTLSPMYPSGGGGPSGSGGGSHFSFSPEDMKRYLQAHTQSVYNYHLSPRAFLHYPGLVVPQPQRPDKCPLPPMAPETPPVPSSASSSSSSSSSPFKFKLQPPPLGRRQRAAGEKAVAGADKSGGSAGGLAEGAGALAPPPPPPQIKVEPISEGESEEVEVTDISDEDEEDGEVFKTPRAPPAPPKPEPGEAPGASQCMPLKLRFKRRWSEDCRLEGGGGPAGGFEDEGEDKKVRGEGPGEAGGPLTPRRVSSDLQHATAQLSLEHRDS
Summary of the method: as §1

[12] = biological target: T7, ETV3L (Homo sapiens, UniProt Q6ZN32 1-361); conditions: protein: recombinant; tags: N-terminal GST; dsDNA, one strand shown
T7 sequence: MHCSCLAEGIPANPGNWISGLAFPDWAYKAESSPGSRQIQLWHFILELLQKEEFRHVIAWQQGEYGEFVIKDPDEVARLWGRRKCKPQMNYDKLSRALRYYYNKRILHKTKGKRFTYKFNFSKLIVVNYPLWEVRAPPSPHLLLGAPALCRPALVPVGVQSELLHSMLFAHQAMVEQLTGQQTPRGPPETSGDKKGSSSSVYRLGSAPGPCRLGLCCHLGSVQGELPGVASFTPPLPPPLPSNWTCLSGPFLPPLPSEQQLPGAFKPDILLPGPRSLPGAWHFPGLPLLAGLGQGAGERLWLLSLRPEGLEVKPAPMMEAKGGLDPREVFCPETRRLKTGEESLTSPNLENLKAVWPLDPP
Summary of the method: as §1

[13] = biological target: T8, ETS2 (Homo sapiens, UniProt P15036 1-469); conditions: protein: recombinant; tags: N-terminal GST; dsDNA, one strand shown
T8 sequence: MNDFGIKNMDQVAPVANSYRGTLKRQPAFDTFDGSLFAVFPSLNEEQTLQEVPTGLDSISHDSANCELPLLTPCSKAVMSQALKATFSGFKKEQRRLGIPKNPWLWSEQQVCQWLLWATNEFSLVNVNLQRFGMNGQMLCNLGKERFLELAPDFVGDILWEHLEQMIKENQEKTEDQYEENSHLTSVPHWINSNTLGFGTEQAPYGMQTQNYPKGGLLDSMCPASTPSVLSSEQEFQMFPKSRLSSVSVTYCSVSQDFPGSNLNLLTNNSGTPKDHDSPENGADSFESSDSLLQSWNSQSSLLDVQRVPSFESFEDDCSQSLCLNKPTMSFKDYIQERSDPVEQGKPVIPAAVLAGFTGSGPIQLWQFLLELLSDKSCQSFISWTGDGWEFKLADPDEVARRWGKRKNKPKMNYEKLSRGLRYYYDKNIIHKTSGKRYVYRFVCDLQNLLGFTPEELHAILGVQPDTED
Summary of the method: as §1

[14] = biological target: T9, SPDEF (Homo sapiens, UniProt O95238 1-335); conditions: protein: recombinant; tags: N-terminal GST; dsDNA, one strand shown
T9 sequence: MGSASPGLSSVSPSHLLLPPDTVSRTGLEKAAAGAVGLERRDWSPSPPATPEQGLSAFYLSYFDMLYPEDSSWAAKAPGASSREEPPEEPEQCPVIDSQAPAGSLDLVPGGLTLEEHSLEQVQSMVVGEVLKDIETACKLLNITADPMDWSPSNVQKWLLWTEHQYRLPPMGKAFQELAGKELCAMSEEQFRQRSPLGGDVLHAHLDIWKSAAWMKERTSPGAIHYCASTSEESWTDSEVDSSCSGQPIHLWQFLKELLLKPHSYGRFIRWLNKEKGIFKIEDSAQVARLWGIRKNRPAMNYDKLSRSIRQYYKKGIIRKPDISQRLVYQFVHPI
Summary of the method: as §1

[15] = biological target: T10, ETV7 (Homo sapiens, UniProt Q9Y603 1-341); conditions: protein: recombinant; tags: N-terminal GST; dsDNA, one strand shown
T10 sequence: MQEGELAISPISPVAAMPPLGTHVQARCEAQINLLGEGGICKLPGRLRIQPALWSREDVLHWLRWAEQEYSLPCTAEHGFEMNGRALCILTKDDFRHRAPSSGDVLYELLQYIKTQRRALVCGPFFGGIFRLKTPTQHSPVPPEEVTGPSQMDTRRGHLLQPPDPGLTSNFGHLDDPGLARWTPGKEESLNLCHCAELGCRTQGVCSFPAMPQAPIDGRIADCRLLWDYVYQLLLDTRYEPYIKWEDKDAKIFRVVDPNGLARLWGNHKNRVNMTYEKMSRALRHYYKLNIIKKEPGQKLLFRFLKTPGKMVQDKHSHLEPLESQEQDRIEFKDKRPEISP
Summary of the method: as §1

[16] = biological target: T11, ELF5 (Homo sapiens, UniProt Q9UKW6-2 1-255); conditions: protein: recombinant; tags: N-terminal GST; dsDNA, one strand shown
T11 sequence: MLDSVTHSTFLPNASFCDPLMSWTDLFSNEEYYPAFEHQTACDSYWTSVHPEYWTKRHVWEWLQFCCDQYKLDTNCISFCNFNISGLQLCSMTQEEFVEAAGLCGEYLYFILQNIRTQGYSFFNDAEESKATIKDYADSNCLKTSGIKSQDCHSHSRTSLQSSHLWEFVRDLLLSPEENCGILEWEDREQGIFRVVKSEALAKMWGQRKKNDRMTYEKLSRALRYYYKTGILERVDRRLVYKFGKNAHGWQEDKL
Summary of the method: as §1

[17] = biological target: T12, ETV3 (Homo sapiens, UniProt P41162-2 1-143); conditions: protein: recombinant; tags: N-terminal GST; dsDNA, one strand shown
T12 sequence: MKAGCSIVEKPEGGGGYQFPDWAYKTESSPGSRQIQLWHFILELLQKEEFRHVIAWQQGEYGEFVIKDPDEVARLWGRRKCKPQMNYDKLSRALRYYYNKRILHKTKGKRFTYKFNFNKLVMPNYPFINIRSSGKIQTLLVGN
Summary of the method: as §1

[18] = biological target: ETV6 (Homo sapiens, UniProt P41212 1-452); conditions: protein: recombinant; tags: N-terminal GST; dsDNA, one strand shown
ETV6, sequence (P41212 whole entry): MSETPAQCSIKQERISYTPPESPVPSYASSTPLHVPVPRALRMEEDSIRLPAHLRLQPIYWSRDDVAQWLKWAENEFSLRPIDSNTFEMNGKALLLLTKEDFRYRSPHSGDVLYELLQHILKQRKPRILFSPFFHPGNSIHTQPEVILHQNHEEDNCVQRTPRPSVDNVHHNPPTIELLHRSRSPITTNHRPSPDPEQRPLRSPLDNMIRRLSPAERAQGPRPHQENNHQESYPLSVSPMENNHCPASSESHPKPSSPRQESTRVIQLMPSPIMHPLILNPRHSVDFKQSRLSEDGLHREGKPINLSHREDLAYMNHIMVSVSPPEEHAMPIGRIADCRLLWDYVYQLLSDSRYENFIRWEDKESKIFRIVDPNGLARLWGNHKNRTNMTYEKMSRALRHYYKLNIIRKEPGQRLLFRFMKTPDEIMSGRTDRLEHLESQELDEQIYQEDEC
Summary of the method: as §1

## CCGCAT
[1]
  binding signal: 1.49 fold enrichment (6-mer frequency, TF over GST control)
[2]
  binding signal: 1.65 fold enrichment (6-mer frequency, TF over GST control)
[3]
  binding signal: 1.13 fold enrichment (6-mer frequency, TF over GST control)
[4]
  binding signal: 1.53 fold enrichment (6-mer frequency, TF over GST control)
[5]
  binding signal: 1.62 fold enrichment (6-mer frequency, TF over GST control)
[6]
  binding signal: 1.31 fold enrichment (6-mer frequency, TF over GST control)
[7]
  binding signal: 1.52 fold enrichment (6-mer frequency, TF over GST control)
[8]
  binding signal: 1.95 fold enrichment (6-mer frequency, TF over GST control)
[9]
  binding signal: 1.19 fold enrichment (6-mer frequency, TF over GST control)
[10]
  binding signal: 1.59 fold enrichment (6-mer frequency, TF over GST control)
[11]
  binding signal: 1.46 fold enrichment (6-mer frequency, TF over GST control)
[12]
  binding signal: 1.6 fold enrichment (6-mer frequency, TF over GST control)
[13]
  binding signal: 1.56 fold enrichment (6-mer frequency, TF over GST control)
[14]
  binding signal: 1.64 fold enrichment (6-mer frequency, TF over GST control)
[15]
  binding signal: 1.44 fold enrichment (6-mer frequency, TF over GST control)
[16]
  binding signal: 1.75 fold enrichment (6-mer frequency, TF over GST control)
[17]
  binding signal: 1.57 fold enrichment (6-mer frequency, TF over GST control)
[18]
  binding signal: 1.59 fold enrichment (6-mer frequency, TF over GST control)
